# High-throughput results (PubChem)
# EWS-Fli inh = EWS/Fli-driven NR0B1 reporter inhibitors, primary screen, A673 cells, NR0B1 luciferase, luminescence, MLPCN library. viability-normalised. inhibition, % at 12.6 µM. AID 651661, 2012. 0.67% of 350,000 active;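 active means mean inhibition of at least 50% after viability correction, with every replicate also passing that limit; inconclusive means mean reaches 50% but only one of two replicates passes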;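 further: firefly luciferase signal divided by Alamar Blue viability fluorescence both relative to DMSO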
# LGR2 inh = inhibitors of bursicon-induced LGR2 CRE-luciferase signal, primary screen, cell-based, HEK293, CRE-luciferase reporter, bursicon stimulation; Drosophila bursicon receptor LGR2 (rickets); inhibition, % at 9.99 µM; bursicon-stimulated, 4 h; 0.35% of 380,000 active; AID 720647, 2013;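 active means drop in luminescence signal, shown as inhibition above about 50% in the replicate tests, limit read from the data, passing the limit was not always enough; inconclusive means probably only some replicates passing the limit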;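 further: agonist challenge used bursicon conditioned medium at about half maximal strength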
# TWEAK Fn14 block = inhibitors of TWEAK-Fn14 signaling, primary screen, luciferase reporter cells, uHTS; TWEAK-stimulated Fn14 reporter cells, luciferase luminescence, 8 h; AID 1159606, 2016; inhibition, % at 10 µM; 2% of 360,000 active; in the data active means inhibition above about 50%
# TROY signal inh = inhibitors of TROY-driven NF-kB signaling, primary screen, Q293 LMP1-TROYcd cells, NF-kB luciferase, uHTS; Q293 LMP1-TROYcd NF-kB luciferase reporter, 4 h; inhibition, % at 10 µM; 0.98% of 360,000 active; AID 1347056, 2019;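 active means compounds whose plate-normalised and pattern-corrected inhibition of the luciferase reporter signal at the single screening dose is 50% or more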
# LMP1 NFkB inh = EBV LMP1-driven NF-kappaB luciferase reporter inhibitors, primary screen, cell-based, luminescence, single point | LMP1-induced NF-kappaB luciferase reporter cells | inhibition, % at 12.5 µM | 0.69% of 350,000 active | AID 504558, 2011; in the data active means inhibition above about 41%; inconclusive means no clear call, values can overlap the other calls;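 further: 0% = neutral control wells and 100% = reference inhibitor control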
# An asterisk follows results filed as active; ? = inconclusive; . = no result given. Shown are actives, neighbours in structure and some others; about 2.5% of the full set was active somewhere.
SMILES,EWS-Fli inh,LGR2 inh,TWEAK Fn14 block,TROY signal inh,LMP1 NFkB inh
Cc1cc2cc(CN(Cc3ccco3)S(=O)(=O)c3c(C)ccc4nsnc34)c(=O)[nH]c2cc1C,.,.,27,-11,44*
CCCNC(=O)Nc1ccc2c(c1)OC[C@@H](C)N(Cc1ccncc1)C[C@H](C)[C@@H](OC)CN(C)C2=O,5,4,.,.,.
COc1cc(C)ccc1OCC(=O)OCC(=O)c1[nH]c(C)c(C(C)=O)c1C,-4,3,-9,-1,0
O=S(=O)(Nc1nc2ccccc2nc1Nc1ccc(N2CCOCC2)cc1)c1cc(Cl)ccc1Cl,-18,13,80*,61*,9
CC(=NNC(=S)N1CCCC1)c1ccccn1,46,-6,-7,-31,57*
CCOc1cc(C(=O)Nc2cc(C)ccn2)cc(OCC)c1OCC,.,.,15,-2,-9
O=C(NC12CC3CC(CC(C3)C1)C2)N1CCN(c2nc(-c3ccccc3)cs2)CC1,.,.,71*,.,26
COc1cccc(NC(=O)N2C[C@H](O)COC[C@H]3O[C@H](CC(=O)NCCCN4CCOCC4)CC[C@@H]32)c1,.,-1,.,.,.
CC(=O)N[C@@H]1CC[C@H](CCNC(=O)Nc2ccc(C(F)(F)F)cc2)O[C@@H]1CO,-2,-4,.,.,.
O=C(O)CSc1nnc(-c2ccco2)o1,.,.,-5,4,0
CCOC(=O)c1cccc(Nc2nc(-c3cccnc3)nc3ccccc23)c1,.,.,69*,37,12
Cc1ccc2nc(-c3ccc(NC(=O)C(C)Sc4nncs4)cc3)sc2c1 (configuration not stated),29,58*,89*,73*,20
Cc1cc(C)n(C2CCCCC2OC(=O)c2ccccc2)n1 (configuration not stated),.,7,-24,8,-3
COCC(=O)Nc1ccc2c(c1)OC[C@@H](C)N(Cc1ccccc1F)C[C@@H](C)[C@H](OC)CN(C)C2=O,-8,-1,.,.,.
C[C@H]1CN([C@@H](C)CO)S(=O)(=O)c2ccc(C#CC3CCCC3)cc2O[C@H]1CN(C)Cc1cncnc1,52*,-2,.,.,.
O=C(Nc1ccc2c(c1)OCCO2)C1CCN(S(=O)(=O)c2ccc(Br)s2)CC1,.,.,51*,19,-5
C/C(=N\NC(=O)COc1ccccc1-c1ccccc1)c1ccccn1,0,25,-71,22,41*
COc1ccc2c(c1)c(CC(=O)NCc1cc([N+](=O)[O-])ccc1O)c(C)n2C(=O)c1ccc(Cl)cc1,1,3,43,62*,-1
CN1C(=O)c2cc(NC(=O)NC3CCCC3)ccc2OC[C@H]2O[C@@H](CC(=O)NC3CCC3)CC[C@H]21,-1,0,.,.,.
O=C(NCc1ccccc1)C(=O)Nc1cccc(C(=O)O)c1,57*,84*,9,-27,67*
O=C(c1[nH]c(C(F)(F)F)nc1-c1ccccc1)N1CCN(c2ccccc2)CC1,65*,3,10,28,.
COc1ccc(NC(=O)N(C)C[C@@H]2Oc3ccc(NC(=O)Nc4ccc(C(F)(F)F)cc4)cc3CC(=O)N([C@@H](C)CO)C[C@H]2C)cc1,12,17,.,.,.
C[C@H](CO)N1C[C@H](C)[C@H](CN(C)Cc2ccc(Cl)c(Cl)c2)Oc2ccc(NC(=O)CCCN(C)C)cc2C1=O,70*,10,.,.,.
Cc1cccc(Oc2ccc(N)cc2)c1,.,.,-5,-35,-16
CC(C)NC(=O)Nc1ccc2c(c1)C(=O)N([C@@H](C)CO)C[C@@H](C)[C@@H](CN(C)C(=O)c1ccncc1)OCCCC[C@@H](C)O2,.,13,.,.,.
SMILES,EWS-Fli inh,LGR2 inh,TWEAK Fn14 block,TROY signal inh,LMP1 NFkB inh
O=C1COc2cc(S(=O)(=O)CCC(=O)N3CCCCC3)c(Cl)cc2N1,-3,8,98*,3,-2
O=C(c1ccncc1)N1C[C@H]2[C@@H](c3ccccc31)[C@@H](CO)N2Cc1ccc(F)cc1,12,-1,.,.,.
COC(=O)c1ccc(NC(=O)Nc2ccc([N+](=O)[O-])cc2)cc1,1,13,20,50*,0
COc1ccc2c3c([nH]c2c1)[C@@H](CO)N(C(=O)C1CC1)CC31CN(Cc2nccs2)C1,-3,4,.,.,.
O=C(NC[C@@H]1[C@H](c2ccccc2)[C@@H](CO)N1C(=O)Cc1cccnc1)C1CCC1,-5,-22,.,.,.
CCC(=O)Nc1ccc2c(c1)C(=O)N(C)C[C@@H](OC)[C@H](C)CN(Cc1ccccn1)[C@H](C)CO2,-1,2,.,.,.
Cc1ccc(C(=O)C2CCNCC2)cc1,.,.,-6,-13,-3
CN(C)c1ccc2c(c1)[C@@H]1C[C@@H](CC(=O)NCc3ccc(Oc4ccccc4)cc3)O[C@@H](CO)[C@@H]1O2,51*,.,.,.,.
O=C1NC(=Nc2ccccc2Cl)S/C1=C\c1cccc([N+](=O)[O-])c1,19,3,10,70*,10
COc1ccc(C(=O)NNC(=O)c2ccccn2)cc1,62*,.,102*,87*,-15
O=[N+]([O-])c1cccc(S(=O)(=O)N2CCN(c3ccccn3)CC2)c1,-2,3,60*,9,-5
COc1ccc(OC)c(-c2c3cc(O)c(=O)cc-3oc3cc(O)c(O)cc23)c1,.,.,74*,11,31
CCOc1cc2c(cc1O)CCC1C2CCC2(C)C(O)CCC12 (configuration not stated),55*,-3,-10,-1,17
Cn1nccc1C(=O)N/N=C/c1c(O)ccc2ccccc12,-9,6,-38,-17,76*
Cc1nc(Nc2nc(CSc3ccc(Cl)cc3)cc(=O)[nH]2)nc2ccccc12,.,-5,-5,-7,-1
CO[C@@H]1CN(C)C(=O)c2ccc(NC(C)=O)cc2OC[C@H](C)N(Cc2cc(F)ccc2F)C[C@H]1C,-6,-9,.,.,.
C[C@H](CO)N1C[C@H](C)[C@H](CN(C)C(=O)Nc2ccc(F)cc2)OCCCC[C@H](C)Oc2ccc(NC(=O)NC3CCCCC3)cc2C1=O,-3,72*,.,.,.
COc1ccc(C(=O)n2c(N)nc3ccccc32)cc1OC,-124,-37,7,-58,-6
Cc1ccc(C(=O)Nc2ccc(N3CCN(S(C)(=O)=O)CC3)cc2)cc1C,-27,-56,-18,-41,-11
Cc1ccc(OCC(=O)NNC(=O)C(C)Sc2ncnc3sc(C)c(C)c23)cc1 (configuration not stated),.,.,-12,-20,10
CC(C)=CCc1c(O)ccc2c1OC(c1ccc(O)c(O)c1)CC2=O (configuration not stated),46,-21,75*,42,-8
CO[C@H]1CC[C@H]2CCN(C)C(=O)[C@H](C)[C@H](OC)CN(C)C(=O)c3cc(C#N)ccc3OC[C@@H]1O2,-2,7,.,.,.
C[C@H](CO)N1C[C@H](C)[C@@H](CN(C)S(=O)(=O)c2ccc(C(F)(F)F)cc2)OCc2ccccc2-c2ccccc2C1=O,9,6,.,.,.
COc1ccc(NC(=O)Nc2cccc3c2O[C@H](CN(C)Cc2ccc(Cl)c(Cl)c2)[C@@H](C)CN([C@H](C)CO)C3=O)cc1,0,22,.,.,.
O=C(NCCc1cn2ccccc2n1)c1cc(COc2ccc3ncccc3c2)on1,-14,20,66*,41,12
